Compounds without any hit were thinned out: in the full panel of roughly 83,000, 20% have a hit.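 48-hour exposure, single concentration, 96-well plates; percent growth endpoint where 0 means no net growth. Active: below 10.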 Values without a mark were called inactive. Calls of active or inactive are those of the source.
Legend:
Assay in all cases: NCI-60 one-dose screen, 48 h (100 = growth as untreated, 0 = no growth, -100 = all killed)
Conditions in all cases: 10 µM unless noted
SR leukemia = test system: SR leukemia
RPMI-8226 leukemia = test system: RPMI-8226 leukemia
OVCAR-8 ovarian = test system: OVCAR-8 ovarian
OVCAR-5 ovarian = test system: OVCAR-5 ovarian
OVCAR-4 ovarian = test system: OVCAR-4 ovarian
SK-OV-3 ovarian = test system: SK-OV-3 ovarian
IGROV1 ovarian = test system: IGROV1 ovarian
HS 578T breast = test system: HS 578T breast
NCI/ADR-RES ovarian = test system: NCI/ADR-RES ovarian
OVCAR-3 ovarian = test system: OVCAR-3 ovarian

| Structure (SMILES) | growth (SR leukemia) | growth (RPMI-8226 leukemia) | growth (OVCAR-8 ovarian) | growth (OVCAR-5 ovarian) | growth (OVCAR-4 ovarian) | growth (SK-OV-3 ovarian) | growth (IGROV1 ovarian) | growth (HS 578T breast) | growth (NCI/ADR-RES ovarian) | growth (OVCAR-3 ovarian) |
| --- | --- | --- | --- | --- | --- | --- | --- | --- | --- | --- |
| COc1cc(C2=C(c3cn(C)c4ccccc34)COC2=O)cc(OC)c1OC | 8.24% (active) | 15.2% | 24.8% | 17.3% | 21.4% | 28.3% | 11.1% | -6.29% (active) | 13% |  |
| COc1ccc(-c2[nH][nH]c(=O)c2-c2nc3ccccc3s2)cc1 | 99.2% | 99.4% | 106% | 105% | 109% | 106% | 105% | 107% | 97.7% | 110% |
| Cc1cnc(C(=O)Nc2nc3ccc(S(=O)(=O)Nc4ccc(C(C)(C)C)cc4)cc3[nH]2)cn1 | 12.3% | 18.6% | 29.2% | 34.8% | 46.5% | 43% | 35.1% | 4.25% (active) | 13.8% |  |
| COc1ccc(/C=C/c2nc(Nc3ccc(S(=O)(=O)Nc4nc(C)cc(C)n4)cc3)c3ccccc3n2)cc1 | 49.5% | 62.3% | 66.1% | 74.9% | 77.2% | 90.9% | 90.8% | 83.1% | 73.1% | 79.6% |
| COc1ccc(/C=C2\Oc3cc(OCCCCCN4CCCCC4)ccc3C2=O)cc1OC | -26.1% (active) | 76.1% | 83.3% | 95.9% | 48.1% | 104% | 94.3% | 93.8% | 84% | 82.8% |
| CC(=O)OC[C@]12CC[C@@H](C(=O)CBr)[C@@H]1[C@H]1CC[C@@H]3[C@@]4(C)CC[C@H](OC(C)=O)C(C)(C)[C@@H]4CC[C@@]3(C)[C@]1(C)CC2 | 4.82% (active) | 91.4% | 81.9% | 102% | 94% | 90% | -1.69% (active) | 101% | 110% | 101% |
| O=C(Cn1c[n+](CC(=O)c2ccc([N+](=O)[O-])cc2)c2ccccc21)Nc1cccc2cccnc12 | 61.8% | 10.2% | 93.2% | 93.9% | 20.4% | 109% | 71.1% | 74.6% | 102% | 38.6% |
| COc1cc(/C=N/O)nc(-c2ccccn2)c1 | 9.23% (active) | 18.7% | 17.6% | 45.3% | 22.2% | 28.6% | 19.2% | 65% | 4.37% (active) |  |
| C=C(C)[C@@H]1CC[C@]2(C(=O)N3CCN(C)CC3)CC[C@]3(C)[C@H](CC[C@@H]4[C@@]5(C)CC[C@H](O)C(C)(C)[C@@H]5CC[C@]43C)[C@@H]12 | -19.9% (active) | -40.1% (active) | -55% (active) | -13.8% (active) | -79.6% (active) | 125% | -72.6% (active) | -46.1% (active) | -42.7% (active) |  |
| CCCCCC(=O)Oc1ccc(/C(=C(\C)c2ccccc2)c2ccc(OCCN3CCCCC3)cc2)cc1 | 30.5% | 64.8% | 89.2% | 88.3% | 82.9% | 80.7% | 90.4% | 75.6% | 76.3% |  |
| COc1cc(F)c(/C=C/c2cc(/C=C/c3cc(OC)c(OC)cc3F)on2)cc1OC | 46.9% | 68.2% | 87.1% | 97.6% | 101% | 105% | 79.5% | 89.2% | 89.3% | 36.1% |
| c1ccc(Cn2cnc3ccc(-c4nc(-c5ccc6c(c5)ncn6C5CCCCC5)cn5ccnc45)cc32)cc1 | 5.45% (active) | -41.2% (active) | 2.45% (active) | -29% (active) | 16.8% | -22.2% (active) | 5.81% (active) | 0.386% (active) | 0.531% (active) |  |
| Nc1c(C(=O)Nc2cccc3cnccc23)sc2nc3c(cc12)CN(Cc1ccccc1)CC3 | 95.5% | 99.7% | 106% | 105% | 105% | 111% | 99.9% | 104% | 112% |  |
| c1ccc2c(-c3nccs3)c[nH]c2c1 | 86% | 104% | 106% | 97.3% | 110% | 99.7% | 101% | 98.3% | 103% |  |
| Oc1cccc(CCc2ccc(Oc3cc(CCc4cccc(O)c4)cc(O)c3O)cc2)c1 | 35.9% | 39.5% | 75.3% | 107% | 58.9% | 94.8% | 41.7% | 84.4% | 82.1% | 63.8% |
| NC(=NCCCOc1ccc(F)cc1)Nc1ccc(I)cc1 | 58% | 64.8% | 89.3% | 89.9% | 45.7% | 81.8% | 66.3% | 84.6% | 81.5% |  |
| COc1cc(C2C3CC4CCCC[C@H]4N3[C@@]3(C(=O)Nc4cc(Cl)ccc43)C2C(=O)c2nc3ccccc3[nH]2)cc(OC)c1OC (stereo partly drawn) | 38.3% | 23.6% | 70.7% | 73.7% | 56.3% | 94.3% | 62.1% | 74% | 66.8% | 69.7% |
| COc1cccc(-c2nc3occn3c2-c2ccnc(NCCCNS(=O)(=O)c3ccc(C(F)(F)F)cc3)n2)c1 | 97.2% | 79.3% | 87% | 128% | 76.4% | 81.9% | 90.5% | 98.2% | 89.2% |  |
| CN(C)CCn1c2ccc(Br)cc2c2nc3ccccc3nc21 | 11.2% | 9.2% (active) | 32.9% | 46.4% | 44% | 50.8% | 18% | 77.8% | 31.8% |  |
| N#Cc1c(NC(=O)NCc2ccccc2)sc2c1CCCC2 | 23.3% | 17.7% | 26.8% | 46% | 48.4% | 35.1% | 28.8% | 9.64% (active) | 11.1% | -15.7% (active) |
| CC1(C)CC[C@]23CC[C@]4(C)[C@H](CC[C@@H]5[C@@]6(C)CCCNC(C)(C)[C@@H]6CC[C@]54C)[C@H]2[C@H]1OC3 | -30.2% (active) | -29.7% (active) | -45.6% (active) | 8.55% (active) | -51.2% (active) | 75.8% | -58.7% (active) | -9.12% (active) | -19.6% (active) |  |
| O=C1Nc2cc(-c3cccc(O)c3)ccc2/C1=C/c1ccc[nH]1 | 4.14% (active) | -15% (active) | 26.6% | 19.4% | 25.4% | 3.46% (active) | 8.78% (active) | -4.18% (active) | 23.8% | -1.19% (active) |
| Cn1ccnc1C(=O)/C=C/c1ccc(CC(=O)NC2CCCCC2)cc1 | 24.8% | 20.3% | 62.4% | 96.8% | 58.6% | 92.9% |  | 86.1% | 75.9% | 27.6% |
| O=C(/C=C/c1ccc(Cl)cc1)c1ccc(NC(=O)N2CCN(c3cc4c(cc3F)c(=O)c(C(=O)O)cn4C3CC3)CC2)cc1 | 22% | 79.1% | 65.3% | 103% | 99.2% | 99.1% | 89.2% | 86.7% | 99.8% |  |
| [O-][n+]1c(Cl)cc(Cl)c2ccccc21 | 89.2% | 95% | 87.4% | 101% | 101% | 94.4% | 104% | 92.2% | 101% |  |
| Nc1nc(Nc2ccccc2SSc2ccccc2Nc2nc(N)nc(-c3ccc(C(F)(F)F)cc3)n2)nc(-c2ccc(C(F)(F)F)cc2)n1 | -5.23% (active) | 43.6% | 56% | 104% | 82% | 104% | 69.7% | 78.7% | 56.4% |  |
| COc1cccc(/C=N/NC(=O)c2cnn3c2NC(c2ccccc2)C3)c1Oc1ccccc1 (stereo not drawn) | 43.1% | 100% | 89% | 97.4% | 98.9% | 90.8% |  | 93.4% | 87.9% | 42% |

Source: PubChem BioAssay (NCI)
